The text below walks through data of PubChem BioAssay (NCATS).

Records with an inconclusive call do not appear. Activity calls are given as the source filed them. Unless noted, calls follow the shape of the full dose curve.

The nature of test [1]: qHTS for Inhibitors of the Functional Ribonucleoprotein Complex (vRNP) of Lassa (LASV) Arenavirus: LASV Primary Screen - GLuc reporter signal (AID 1347082; calls by dose curve; tested in HEK293 reporter line; also: nearly all actives have a fitted effect of over 60% in size). In general terms: qHTS replaces the single test concentration by a dilution series.
Test [2] can be described thus: qHTS for Inhibitors of the Functional Ribonucleoprotein Complex (vRNP) of Lassa (LASV) Arenavirus: Viability assay - alamar blue signal for LASV Primary Screen (AID 1347083; calls by dose curve; tested in HEK293 reporter line; also: nearly all actives have a fitted effect of over 80% in size).
Test [3] is described as follows: qHTS for Inhibitors of the Functional Ribonucleoprotein Complex (vRNP) of Lymphocytic Choriomeningitis Arenaviruses (LCMV): Viability assay - alamar blue signal for LCMV Primary Screen (AID 1347085; calls by dose curve; tested in HEK293 reporter line; also: nearly all actives have a fitted effect of over 80% in size).
Test [4] concerns the target Nucleoprotein (Lymphocytic choriomeningitis virus (strain Armstrong)) (UniProt P09992). Nature of the test: qHTS for Inhibitors of the Functional Ribonucleoprotein Complex (vRNP) of Lymphocytic Choriomeningitis Arenaviruses (LCMV): LCMV Primary Screen - GLuc reporter signal (AID 1347086). Also: nearly all actives have a fitted effect of over 70% in size.
Potency is read from the fitted curve at half-maximal effect.

Nucleoprotein (Lymphocytic choriomeningitis virus (strain Armstrong)), sequence (P09992 whole entry, looked up): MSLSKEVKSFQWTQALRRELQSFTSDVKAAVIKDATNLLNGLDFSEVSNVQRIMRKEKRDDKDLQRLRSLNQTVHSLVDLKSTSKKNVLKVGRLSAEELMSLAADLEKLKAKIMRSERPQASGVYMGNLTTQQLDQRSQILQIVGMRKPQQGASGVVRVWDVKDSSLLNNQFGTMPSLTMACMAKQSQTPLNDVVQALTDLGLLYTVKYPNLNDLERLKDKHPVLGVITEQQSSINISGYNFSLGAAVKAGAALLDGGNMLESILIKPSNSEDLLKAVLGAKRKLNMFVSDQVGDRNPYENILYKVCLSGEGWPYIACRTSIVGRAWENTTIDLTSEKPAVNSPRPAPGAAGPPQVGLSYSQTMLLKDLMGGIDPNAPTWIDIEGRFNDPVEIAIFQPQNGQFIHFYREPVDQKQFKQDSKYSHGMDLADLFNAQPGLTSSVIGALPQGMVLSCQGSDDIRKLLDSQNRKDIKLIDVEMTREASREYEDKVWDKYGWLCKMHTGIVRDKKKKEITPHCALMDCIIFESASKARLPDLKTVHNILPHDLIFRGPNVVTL

For `CC(C)(C#N)c1cc(Cn2cncn2)cc(C(C)(C)C#N)c1`, the Potency result in test [1], in test [2], in test [3] and in test [4] was “inactive” each time.
On to `Clc1ccc2c(c1)C(N1CCNCC1)=Nc1ccccc1O2`, for which the Potency result in test [1], in test [2], in test [3] and in test [4] was “inactive” each time.
Turning to `Nc1cc(-c2ccncc2)c[nH]c1=O`, the Potency entry in test [1], in test [2], in test [3] and in test [4] was “inactive” throughout.
As to `CN1CC(=O)N/C1=N/C(=O)Nc1cccc(Cl)c1`, the Potency result in test [1], in test [2], in test [3] and in test [4] was “inactive” in each case.
Regarding `CN(C)CCc1c[nH]c2ccc(CS(=O)(=O)N3CCCC3)cc12`, the Potency result in test [1], in test [2], in test [3] and in test [4] was “inactive” throughout.
In the case of `CC/C(=C(\c1ccccc1)c1ccc(OCCN(C)C)cc1)c1ccccc1`, the Potency entry in test [1], in test [2], in test [3] and in test [4] was “inactive” each time.
Consider `CN(C)c1cc(NC(=O)CNC(C)(C)C)c(O)c2c1C[C@@H]1C[C@H]3[C@H](N(C)C)C(=O)C(C(N)=O)=C(O)[C@@]3(O)C(=O)C1=C2O`, for which the Potency result in test [1], in test [2], in test [3] and in test [4] was “inactive” each time.
In the case of `O=NN(CCCl)C(=O)NCCCl`, the Potency result in test [1], in test [2], in test [3] and in test [4] was “inactive” throughout.
With `CC(=O)N[C@@H](CS)C(=O)O`, the Potency entry in test [1], in test [2], in test [3] and in test [4] was “inactive” in each case.
As for `Cc1cc(C)cc(OCC2CNC(=O)O2)c1` (configuration not stated), the Potency entry in test [1], in test [2], in test [3] and in test [4] was “inactive” throughout.
For `COc1ccccc1OCCNCC(O)COc1cccc2[nH]c3ccccc3c12` (configuration not stated), the Potency result in test [1], in test [2], in test [3] and in test [4] was “inactive” each time.
For `C[C@]12CC[C@@H]3c4ccc(O)cc4C[C@@H](CCCCCCCCCS(=O)CCCC(F)(F)C(F)(F)F)[C@H]3[C@@H]1CC[C@@H]2O` (some centres not stated), the Potency result in test [1], in test [2], in test [3] and in test [4] was “inactive” throughout.
Regarding `COc1cc2c(cc1OC)[C@@H]1CC(=O)[C@@H](CC(C)C)CN1CC2`, the Potency entry in test [1], in test [2], in test [3] and in test [4] was “inactive” each time.
Consider `NCCCC(O)(P(=O)(O)O)P(=O)(O)O`, for which the Potency result in test [1], in test [2], in test [3] and in test [4] was “inactive” in each case.
Take `CN/C(=C\[N+](=O)[O-])NCCSCc1ccc(CN(C)C)o1`: the Potency result in test [1], in test [2], in test [3] and in test [4] was “inactive” throughout.
Consider `NCCC(O)(P(=O)(O)O)P(=O)(O)O`, for which the Potency result in test [1], in test [2], in test [3] and in test [4] was “inactive” throughout.
Turning to `C[C@@H](c1ncncc1F)C(O)(Cn1cncn1)c1ccc(F)cc1F` (some centres not stated), the Potency result in test [1], in test [2], in test [3] and in test [4] was “inactive” each time.
As for `CC(C)(C(=O)O)c1ccc(C(O)CCCN2CCC(C(O)(c3ccccc3)c3ccccc3)CC2)cc1` (configuration not stated), the Potency result in test [1], in test [2], in test [3] and in test [4] was “inactive” in each case.
Regarding `Cc1nccn1CC1CCc2c(c3ccccc3n2C)C1=O` (configuration not stated), the Potency result in test [1], in test [2], in test [3] and in test [4] was “inactive” throughout.
Consider `Cc1ccc(C(=O)c2cc(O)c(O)c([N+](=O)[O-])c2)cc1`, for which the Potency result in test [1], in test [2], in test [3] and in test [4] was “inactive” throughout.
`CCN(C)C(=O)Oc1cccc([C@H](C)N(C)C)c1`: the Potency result in test [1], in test [2], in test [3] and in test [4] was “inactive” in each case.
For the compound `C1N2CN3CN1CN(C2)C3`, the Potency entry in test [1], in test [2], in test [3] and in test [4] was “inactive” throughout.
Turning to `CC(C)OC(=O)C(C)(C)Oc1ccc(C(=O)c2ccc(Cl)cc2)cc1`, the Potency result in test [1], in test [2], in test [3] and in test [4] was “inactive” each time.
Take `COCCCOc1cc(C[C@@H](C[C@H](N)[C@@H](O)C[C@H](C(=O)NCC(C)(C)C(N)=O)C(C)C)C(C)C)ccc1OC`: the Potency result in test [1], in test [2], in test [3] and in test [4] was “inactive” throughout.
As to `OCCOCCN1CCN(C(c2ccccc2)c2ccc(Cl)cc2)CC1` (configuration not stated), the Potency result in test [1], in test [2], in test [3] and in test [4] was “inactive” in each case.
For the compound `C[C@H]1c2cccc(O)c2C(O)=C2C(=O)[C@]3(O)C(O)=C(C(N)=O)C(=O)[C@@H](N(C)C)[C@@H]3[C@@H](O)[C@@H]21`, the Potency result in test [1], in test [2], in test [3] and in test [4] was “inactive” throughout.
For `COC(=O)[C@H]1[C@H]2C[C@@H]3c4[nH]c5cc(OC)ccc5c4CCN3C[C@H]2C[C@@H](OC(=O)c2cc(OC)c(OC)c(OC)c2)[C@@H]1OC`, the Potency entry in test [1], in test [2], in test [3] and in test [4] was “inactive” throughout.
For the compound `CC(N)C12CC3CC(CC(C3)C1)C2` (configuration not stated), the Potency result in test [1], in test [2], in test [3] and in test [4] was “inactive” throughout.
Take `CC(C)C[C@H](NC(=O)[C@H](Cc1ccccc1)NC(=O)c1cnccn1)B(O)O`: the Potency in test [1] is 485 nM (active); in test [2], 217 nM (active); in test [3], 685 nM (active); in test [4], 344 nM (active).
The matching figures for `CC(C)(C)NC(=O)[C@@H]1CN(Cc2cccnc2)CCN1C[C@@H](O)C[C@@H](Cc1ccccc1)C(=O)N[C@H]1c2ccccc2C[C@H]1O`: “inactive”, “inactive”, “inactive” and “inactive”.
On to `CCN1CCN(C(=O)N[C@@H](C(=O)N[C@@H]2C(=O)N3C(C(=O)O)=C(CSc4nnnn4C)CS[C@H]23)c2ccc(O)cc2)C(=O)C1=O`, for which the Potency result in test [1], in test [2], in test [3] and in test [4] was “inactive” each time.
`Cc1ccccc1C(OCCN(C)C)c1ccccc1` (configuration not stated): the Potency entry in test [1], in test [2], in test [3] and in test [4] was “inactive” in each case.
On to `NC[C@H](O)c1ccc(O)c(O)c1`, for which the Potency result in test [1], in test [2], in test [3] and in test [4] was “inactive” in each case.
